The sample as a whole holds a higher share of hits than the screen did.
Sa growth inh = blocks Staphylococcus aureus growth | S. aureus RN4220 growth, OD600, 20 h, 42 °C; stronger effect = lower value | relative growth, % (no concentration beside the values) | hit rate 0.53% among 170,000 | AID 720641;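 active = relative growth at most 50% at the other temperature and 20+ points below 30 °C, or under 10% at both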
S aureus helic = S. aureus DNA helicase inhibition. purified S. aureus helicase, fluorescence unwinding assay. hit rate 0.05% among 120,000. inhibition, % (no concentration beside the values); in the data active = inhibition above about 25%, passing the limit was not always enough;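 also: 0% = mean of negative control wells and 100% = mean of positive control wells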
Active calls of the source: *; · = no result shown.

SMILES	Sa growth inh	S aureus helic
CCC(CC)C(=O)n1c(=O)oc2ccc(C)cc21	97	-6
CSc1ncccc1C(=O)OCc1cccc(C(F)(F)F)c1	106	8
Cn1c(O)c(N=NC(=O)c2ccccc2)c2ccccc21	93	6
CC(=O)Nc1ccc2c(c1)OCO2	138	16
Cc1ccc2c(=O)cc(CSCC(=O)Nc3nnc(C)s3)[nH]c2c1	95	·
CO/N=C(/C(=O)NC1C(=O)N2C(C(=O)O)=C(COC(N)=O)CSC12)c1ccco1 (stereo unspecified)	-1.0*	·
CN(C)S(=O)(=O)c1ccc(=O)n(CC(=O)NCC2COc3ccccc3O2)c1 (stereo unspecified)	99	-11
O=S(=O)(c1ccccc1)c1nc(-c2ccc(F)cc2)oc1NCc1ccccc1	121	·
COC(=O)c1cn(-c2ccccc2)nc1-c1cccs1	18*	-5
CCN(CC)c1ccc2c(N3CCCCC3)cc(=O)oc2c1	2.1*	-10
Cc1ccc(NC(=O)CC2Oc3ccccc3NC2=O)cc1 (stereo unspecified)	106	11
CC(C)(C)c1ccc(Cn2c(=N)n(CC(=O)c3ccco3)c3ccccc32)cc1	-0.6*	-42
CC1CCC2(CC1)c1cnn(C(C)C)c1N=C(c1ccc(F)cc1)N2C (stereo unspecified)	77	10
N#Cc1ccccc1OC(=O)CCN1C(=O)c2ccccc2C1=O	103	9
O=C(O)CCC(=O)Nc1cccc(C(=O)N2CCCCC2)c1	112	-1
CCc1c(C)sc2c1CCN(C(=O)Nc1cc(OC)c(OC)c(OC)c1)C2c1ccccc1 (stereo unspecified)	94	·
Cc1nc2c(C(=O)NCc3ccccc3)c[nH]n2c(=O)c1Cl	94	6
Cc1ccccc1-c1nnc(N)s1	·	-17
O=C1c2ccccc2C(=O)c2c1oc1c3c(ccc21)OCN(C1CCCC1)C3	97	32
CCC(Cn1nnc2ccccc2c1=O)NC(=O)Nc1ccc(C)c(C)c1 (stereo unspecified)	97	·
CS/C(=N\S(=O)(=O)c1cccs1)NC(=O)c1ccccc1	98	13
Cc1[nH]n2c(=O)cc(-c3ccccc3)nc2c1-c1ccccc1	0.0*	-13
CNc1ccc2cccc(O)c2n1	0.4*	13
COc1ccc(C(=O)CC(=O)c2ccccc2O)cc1	87	16
O=C(C(c1ccccc1)c1ccccc1)N1CCc2ccccc21	114	15
SMILES	Sa growth inh	S aureus helic
Cc1cccc2cc(C(c3nnnn3C(C)(C)C)N(Cc3ccccc3)Cc3ccco3)c(=O)[nH]c12 (stereo unspecified)	111	14
COc1ccc(N2CC(NC(=O)Cc3cccs3)CC2=O)cc1 (stereo unspecified)	109	·
O=C(O)c1cn(C2CC2)c2cc(N3CCN(C(=S)S)CC3)c(F)cc2c1=O	-0.9*	14
COc1ccc(/C=C2\CCCC3=C2Nc2ncnn2C3c2ccc(OC)cc2)cc1 (stereo unspecified)	80	4
O=C(Nc1cccc(F)c1)NC1CCCC1	84	6
C[C@@H](O)[C@H]1C(=O)N2C(C(=O)O)=C(SCCN=CN)C[C@H]12	29*	·
S=C(Nc1cccc(Cl)c1)Nc1cccc(Cl)c1	0.0*	·
c1ccc(-c2csc3ncnc(NCCCn4ccnc4)c23)cc1	81	·
C=CCn1c(=N)n(CC(=O)c2ccc(-c3ccccc3)cc2)c2ccccc21	5.3*	13
Clc1cc2c(c3ncccc13)OCN(CCc1ccccc1)C2	95	14
Cc1ccc(/C=C2\CCCC(CN(C)C)C2=O)cc1 (stereo unspecified)	-0.2*	·
CN(C)c1ccc2nc3ccc(=[N+](C)C)cc-3sc2c1	52	·
Oc1ccc(Br)cc1C1CC(c2ccccc2)=NC(c2ccco2)N1 (stereo unspecified)	2.5*	-4
Cc1csc2c(SCC(O)C(F)(F)F)ncnc12 (stereo unspecified)	104	·
CN=C1NC(=O)CC(C(=O)Nc2ccc3ccccc3c2)S1 (stereo unspecified)	72	15
COC(=O)c1cscc1OC(=O)c1ccc(C(F)(F)F)cc1	21*	·
CO[C@H]1C[C@H](O[C@H]2[C@H](C)[C@@H](OC3O[C@H](C)C[C@H](N(C)C)[C@H]3O)[C@@H](C)C[C@]3(CO3)C(=O)[C@H](C)[C@@H](O)[C@@H](C)[C@@H](C)OC(=O)[C@@H]2C)O[C@@H](C)[C@@H]1O (stereo partly specified)	-0.6*	·
COc1ccc(NC(=O)c2cncc(NS(=O)(=O)c3ccc(C)cc3)c2)cc1OC	109	6
Cc1ccc(C)c(-c2nnc(NC(=O)c3ccccc3S(C)(=O)=O)o2)c1	2.0*	6
Cc1cc(C2(O)CSc3nc4cc(C(F)(F)F)ccc4n32)ccc1Cl (stereo unspecified)	69	·
O=c1[nH]cc(F)c(=O)[nH]1	-0.5*	·
Oc1cc2c(cc1C(c1ccc(C(F)(F)F)cc1)N1CCN(c3ccccc3)CC1)OCO2 (stereo unspecified)	-0.7*	0
COc1cc(-c2nnc(NC(=O)CCS(=O)(=O)c3ccc(C)cc3)o2)cc(OC)c1OC	95	12
CCc1ccc(Oc2c(C(F)(F)F)oc3c(CN4CCC(C)CC4)c(O)ccc3c2=O)cc1	97	·
CC(C)CCNC(=O)CN1C(=O)c2cccnc2Sc2ccccc21	84	·
SMILES	Sa growth inh	S aureus helic
O=C(CSc1nc2cc(Cl)ccc2s1)Nc1ccnn1C1CCCC1	103	22
O=C(CCc1nc2ccccc2c(=O)[nH]1)OCc1ccccc1	110	1
CCCN(CCC)C(=O)CSc1nc2ccncc2[nH]1	102	-11
O=C(c1ccc(C(F)(F)F)cc1)n1nccc1-c1cc(-c2ccccc2)no1	99	-13
O=C(NCC1CCCO1)c1ccc(N2CC3CC(C2)c2cccc(=O)n2C3)c(NS(=O)(=O)c2ccc(F)cc2)c1 (stereo unspecified)	93	5
CC(C)(C)C(=O)/C=C1\SCC(=O)N1Cc1ccc(C#N)cc1	109	-5
C=CC1=C(C(=O)O)N2C(=O)[C@@H](NC(=O)/C(=N\O)c3csc(N)n3)[C@H]2SC1 (stereo in doubt)	-0.4*	·
C=CCNC(=O)Nc1ccc(F)c(Cl)c1	105	25
CCN1/C(=C/c2sc3ccccc3[n+]2CCO)Sc2ccccc21	28	44*
CC(C)(C)OC(=O)/C=C/c1c(Cl)nc2sccn12	97	5
COc1cc(/C=N/NC(=O)c2ccoc2C)ccc1OCC(=O)N1C(C)CCCC1C (stereo unspecified)	100	-7
Nc1nc(-c2ccc3c(c2)CCCC3)cs1	108	-14
CCOC(=O)c1c(-c2c(Cl)cccc2Cl)noc1C	0.5*	·
Cc1ccc2c(c1)CCCN2C(=O)Cc1c(C)noc1C	107	-3
CCn1c2ccccc2c2cc(N=C=S)ccc21	128	4
O=C(Oc1cccc2cccnc12)c1ccccc1F	0.8*	9
Cc1nc2c(C(=O)NCCc3ccccc3)c[nH]n2c(=O)c1Cc1ccc(F)cc1Cl	-0.2*	·
Cc1ccc(-n2nnnc2S(C)(=O)=O)c(C)c1	76	12
O=C(CN1CCN(Cc2ccccc2)C1=O)NCCc1ccccc1	114	1
C[C@H]1c2cccc(O)c2C(O)=C2C(=O)[C@]3(O)C(O)=C(C(N)=O)C(=O)[C@@H](N(C)C)[C@@H]3[C@@H](O)[C@@H]21	-0.6*	·
O=c1c2ccccc2ncn1-c1ccc(F)cc1	101	11
Cc1c2oc3c(C)ccc(C(=O)OC(C)C4NC(=O)C(C(C)C)N(C)C(=O)CN(C)C(=O)C5CCCN5C(=O)C(C(C)C)NC4=O)c3nc-2c(C(=O)OC(C)C2NC(=O)C(C(C)C)N(C)C(=O)CN(C)C(=O)C3CCCN3C(=O)C(C(C)C)NC2=O)c(N)c1=O (stereo unspecified)	-0.6*	·
COc1ccccc1-n1nnc(C(=O)Nc2nccs2)c1C	95	-3
CCN1C(=O)/C(=C\c2ccc(-c3ccc(Cl)c(C(=O)O)c3)o2)SC1=S	-0.7*	-80
N#CC(C#N)=NNc1ccccc1C(N)=O	-0.5*	21
SMILES	Sa growth inh	S aureus helic
CCN(Cc1ccccc1)C(=O)Nc1c[nH]c2ccccc12	3.6*	-13
COC(=O)c1ccc(COC(=O)c2cc(-c3ccco3)nc3ccccc23)cc1	71	8
O=C(Nc1cccc(C(F)(F)F)c1)c1ccc(F)cc1	67	-17
CC(C)CNC(=O)C1(c2cccs2)CCOCC1	104	19
CC1SC(=N)N(c2ncc(Cc3ccccc3Cl)s2)C1=O (stereo unspecified)	-1.0*	1
CC(C)CS(=O)(=O)c1oc(-c2ccc(F)cc2)nc1S(=O)(=O)c1ccccc1	1.0*	·
